{
  "source": "the supplement of paper PMC4466140",
  "assay_in_all_cases": "SPOT peptide array binding signal intensity (averaged, normalized) (arbitrary units (background-subtracted, floor 0; scale differs between SH3 domains)); higher = stronger binding of the SH3 domain to the peptide",
  "key": {"[1]": {"target": "AgAbp1", "method_in_brief": "(§1)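 Cellulose membranes carried synthetic 15-mer peptides with cysteines swapped for serines. These were incubated overnight at 4°C with 10 μg/ml of GST-fused SH3 domains from four yeast species in TBS-based blocking buffer. Binding signal, detected with anti-GST antibody and quantified in Genespotter, is the normalized, background-subtracted spot intensity averaged over replicates, in arbitrary units specific to each domain.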"}, "[2]": {"target": "AgBbc1", "method_in_brief": "as §1"}, "[3]": {"target": "AgBem1-D1", "method_in_brief": "as §1"}, "[4]": {"target": "AgBzz1-D1", "method_in_brief": "as §1"}, "[5]": {"target": "AgBzz1-D2", "method_in_brief": "as §1"}, "[6]": {"target": "AgCyk3", "method_in_brief": "as §1"}, "[7]": {"target": "AgFus1", "method_in_brief": "as §1"}, "[8]": {"target": "AgHof1", "method_in_brief": "as §1"}, "[9]": {"target": "AgHse1", "method_in_brief": "as §1"}, "[10]": {"target": "AgLsb1", "method_in_brief": "as §1"}, "[11]": {"target": "AgLsb4", "method_in_brief": "as §1"}, "[12]": {"target": "AgMyo5", "method_in_brief": "as §1"}, "[13]": {"target": "AgNbp2", "method_in_brief": "as §1"}, "[14]": {"target": "AgRvs167", "method_in_brief": "as §1"}, "[15]": {"target": "AgSho1", "method_in_brief": "as §1"}, "[16]": {"target": "AgSla1-D1-D2", "method_in_brief": "as §1"}, "[17]": {"target": "AgSla1-D3", "method_in_brief": "as §1"}, "[18]": {"target": "CaAbp1-D1", "method_in_brief": "as §1"}, "[19]": {"target": "CaAbp1-D2", "method_in_brief": "as §1"}, "[20]": {"target": "CaBbc1", "method_in_brief": "as §1"}, "[21]": {"target": "CaBem1-D1", "method_in_brief": "as §1"}, "[22]": {"target": "CaBzz1-D1", "method_in_brief": "as §1"}, "[23]": {"target": "CaBzz1-D2", "method_in_brief": "as §1"}, "[24]": {"target": "CaCyk3", "method_in_brief": "as §1"}, "[25]": {"target": "CaFus1", "method_in_brief": "as §1"}, "[26]": {"target": "CaHof1", "method_in_brief": "as §1"}, "[27]": {"target": "CaHse1", "method_in_brief": "as §1"}, "[28]": {"target": "CaLsb1", "method_in_brief": "as §1"}, "[29]": {"target": "CaLsb4", "method_in_brief": "as §1"}, "[30]": {"target": "CaMyo5", "method_in_brief": "as §1"}, "[31]": {"target": "CaNbp2", "method_in_brief": "as §1"}, "[32]": {"target": "CaRvs167", "method_in_brief": "as §1"}, "[33]": {"target": "CaRvs167-3", "method_in_brief": "as §1"}, "[34]": {"target": "CaSho1", "method_in_brief": "as §1"}, "[35]": {"target": "CaSla1-D1-D2", "method_in_brief": "as §1"}, "[36]": {"target": "CaSla1-D3", "method_in_brief": "as §1"}, "[37]": {"target": "ScAbp1", "method_in_brief": "as §1"}},
  "data": [
    {"binder": "RTRRRPPPPPIPSTQ", "values": [
      {"measurement": "SPOT peptide array binding signal intensity", "setting": "[1]", "value": 334},
      {"measurement": "SPOT peptide array binding signal intensity", "setting": "[2]", "value": 531},
      {"measurement": "SPOT peptide array binding signal intensity", "setting": "[3]", "value": 308},
      {"measurement": "SPOT peptide array binding signal intensity", "setting": "[4]", "value": 3430},
      {"measurement": "SPOT peptide array binding signal intensity", "setting": "[5]", "value": 1460},
      {"measurement": "SPOT peptide array binding signal intensity", "setting": "[6]", "value": 2},
      {"measurement": "SPOT peptide array binding signal intensity", "setting": "[7]", "value": 87},
      {"measurement": "SPOT peptide array binding signal intensity", "setting": "[8]", "value": 256},
      {"measurement": "SPOT peptide array binding signal intensity", "setting": "[9]", "value": 91},
      {"measurement": "SPOT peptide array binding signal intensity", "setting": "[10]", "value": 370},
      {"measurement": "SPOT peptide array binding signal intensity", "setting": "[11]", "value": 136},
      {"measurement": "SPOT peptide array binding signal intensity", "setting": "[12]", "value": 339},
      {"measurement": "SPOT peptide array binding signal intensity", "setting": "[13]", "value": 2690},
      {"measurement": "SPOT peptide array binding signal intensity", "setting": "[14]", "value": 99.3},
      {"measurement": "SPOT peptide array binding signal intensity", "setting": "[15]", "value": 27},
      {"measurement": "SPOT peptide array binding signal intensity", "setting": "[16]", "value": 23},
      {"measurement": "SPOT peptide array binding signal intensity", "setting": "[17]", "value": 735},
      {"measurement": "SPOT peptide array binding signal intensity", "setting": "[18]", "value": 748},
      {"measurement": "SPOT peptide array binding signal intensity", "setting": "[19]", "value": 1060},
      {"measurement": "SPOT peptide array binding signal intensity", "setting": "[20]", "value": 965},
      {"measurement": "SPOT peptide array binding signal intensity", "setting": "[21]", "value": 124},
      {"measurement": "SPOT peptide array binding signal intensity", "setting": "[22]", "value": 7320},
      {"measurement": "SPOT peptide array binding signal intensity", "setting": "[23]", "value": 4870},
      {"measurement": "SPOT peptide array binding signal intensity", "setting": "[24]", "value": 53.5},
      {"measurement": "SPOT peptide array binding signal intensity", "setting": "[25]", "value": 452},
      {"measurement": "SPOT peptide array binding signal intensity", "setting": "[26]", "value": 0.5},
      {"measurement": "SPOT peptide array binding signal intensity", "setting": "[27]", "value": 21},
      {"measurement": "SPOT peptide array binding signal intensity", "setting": "[28]", "value": 1.25},
      {"measurement": "SPOT peptide array binding signal intensity", "setting": "[29]", "value": 1170},
      {"measurement": "SPOT peptide array binding signal intensity", "setting": "[30]", "value": 19.8},
      {"measurement": "SPOT peptide array binding signal intensity", "setting": "[31]", "value": 1440},
      {"measurement": "SPOT peptide array binding signal intensity", "setting": "[32]", "value": 111},
      {"measurement": "SPOT peptide array binding signal intensity", "setting": "[33]", "value": 22.5},
      {"measurement": "SPOT peptide array binding signal intensity", "setting": "[34]", "value": 98},
      {"measurement": "SPOT peptide array binding signal intensity", "setting": "[35]", "value": 2100},
      {"measurement": "SPOT peptide array binding signal intensity", "setting": "[36]", "value": 391},
      {"measurement": "SPOT peptide array binding signal intensity", "setting": "[37]", "value": 114}
    ]}
  ]
}
